In PubChem BioAssay (EPA / NIEHS):
Inconclusive results are not listed. Activity calls are given as the source filed them. How the source made its calls, unless noted: active means hit-call score of the fitted dose curve at least 0.9, where 1 is the maximum; inconclusive means response in the unintended direction; inactive means score below 0.9.

Legend:
[1] = ATG_TAL_CIS: Attagene CIS-FACTORIAL HepG2 Assay for human TAL Basal Promoter (AID 2282966; active means hit-call score of the fitted dose curve at least 0.9, where 1 is the maximum; inactive means score below 0.9;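 further: background control endpoint measuring basal TAL promoter reporter mRNA not a specific factor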); details: HepG2 Attagene cis-factorial TAL promoter reporter; actives raise or lower the signal
Method in brief: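 In this cell-based multiplex, HepG2 liver cells bearing cis-promoter reporter constructs are dosed for 24 hours. Total RNA is reverse-transcribed and amplified, labelled fragments are sized by capillary electrophoresis, and signal changes are fitted bidirectionally versus DMSO.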

[2] = ATG_TGFb_CIS: Attagene CIS-FACTORIAL HepG2 Assay for human Transforming Growth Factor (TGF) (AID 2282967; active means hit-call score of the fitted dose curve at least 0.9, where 1 is the maximum; inactive means score below 0.9); details: HepG2 Attagene CIS TGFb reporter, mRNA transcription; actives raise or lower the signal
Method in brief: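 Transcript-level reporter readout: HepG2 transfectants, 24 h exposure, RNA to cDNA, reporter-specific PCR, fluorescent primer extension, capillary sizing against ROX standards. Gain- or loss-of-signal relative to DMSO.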

[3] = target: Nuclear receptor subfamily 1 group I member 3 (Homo sapiens) (UniProt Q14994); assay: ATG_CAR_TRANS: Attagene TRANS-FACTORIAL HepG2 Assay for human Constitutive Androstane Receptor (CAR) (AID 2282969); details: HepG2 Attagene TRANS-FACTORIAL CAR reporter;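 further: activators raise reporter mRNA above DMSO so AC50 marks induction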
Method in brief: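 HepG2 cells transiently transfected with GAL4-UAS reporter units; TRANS format reads activity of exogenous chimeric NR-Gal4 protein. After 24 h dosing, reporter mRNA quantified by RT-PCR, 6-FAM labelling and capillary electrophoresis; gain of signal fitted against DMSO.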

[4] = target: X-box-binding protein 1 (Homo sapiens) (UniProt P17861); assay: ATG_Xbp1_CIS: Attagene CIS-FACTORIAL HepG2 Assay for human X-box Binding Protein 1 (XBP1) (AID 2282972; active means hit-call score of the fitted dose curve at least 0.9, where 1 is the maximum; inactive means score below 0.9); details: HepG2 XBP1 cis-element reporter, Attagene multiplex; actives raise or lower the signal
Method in brief: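 HepG2 cells transiently transfected with multiple cis-element reporter units report endogenous TF activity; 24 h exposure, then reporter mRNA measured by RT-PCR, 6-FAM labelling, HpaI digestion and capillary electrophoresis. Bidirectional fitting versus DMSO.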

[5] = ATG_M_19_TRANS: Attagene TRANS-FACTORIAL HepG2 Assay for M19 Transcription Factor (Internal Marker) (AID 2282974); details: HepG2 Attagene TRANS-FACTORIAL M19 internal marker reporter
Method in brief: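 Fluorescence of 6-FAM-labelled reporter cDNA fragments, separated by capillary electrophoresis, served as the readout. These derived from HepG2 cells carrying transfected GAL4-UAS reporter units after 24 h dosing, with DMSO as negative control.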

[6] = ATG_GAL4_TRANS: Attagene TRANS-FACTORIAL HepG2 Assay for GAL4 (Internal Marker) (AID 2282976); details: HepG2 Attagene TRANS GAL4 internal marker reporter
Method in brief: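 RT-PCR/capillary electrophoresis readout of reporter mRNA. HepG2, transient MRTU transfection (GAL4-UAS reporters), 24 h compound exposure. Background-control endpoint, positive direction vs DMSO baseline.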

[7] = target: Estrogen-related receptor gamma (Homo sapiens) (UniProt P62508); assay: ATG_ERRg_TRANS: Attagene TRANS-FACTORIAL HepG2 Assay for human Estrogen-Related Receptor gamma (ERRg) (AID 2282977); details: HepG2 Attagene TRANS reporter, ERRg transactivation;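 further: hits increase reporter signal over DMSO so potencies reflect activators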
Method in brief: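 Transfect HepG2 with multiple GAL4-UAS reporter transcription units; dose chemicals 24 h; isolate RNA, reverse-transcribe with oligo(dT), PCR-amplify, label with 6-FAM, digest with HpaI; size fragments by capillary electrophoresis. DMSO serves as negative control.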

[8] = target: Bile acid receptor (Homo sapiens) (UniProt Q96RI1); assay: ATG_FXR_TRANS: Attagene TRANS-FACTORIAL HepG2 Assay for Farnesoid X Receptor (FXR) (AID 2282979); details: HepG2 Attagene TRANS FXR-GAL4 reporter transcription;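 further: hits raise reporter mRNA above DMSO so AC50 marks FXR activation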
Method in brief: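 Read-out: fluorescent reporter transcripts quantified by capillary electrophoresis after RT-PCR of total RNA. Source cells were HepG2 transiently carrying chimeric NR-GAL4 plus GAL4-UAS reporter units, dosed 24 h. Activity fitted upward relative to DMSO baseline.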

[9] = target: Oxysterols receptor LXR-beta (Homo sapiens) (UniProt P55055); assay: ATG_LXRb_TRANS: Attagene TRANS-FACTORIAL HepG2 Assay for human Liver X Receptor beta (LXRb) (AID 2282981); details: HepG2 Attagene TRANS GAL4-LXRb reporter, mRNA
Method in brief: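 HepG2 cells transiently transfected with GAL4-UAS reporter units for chimeric NR-Gal4 proteins, dosed for 24 h. Reporter transcripts measured by RT-PCR and capillary electrophoresis; gain-of-signal fitting relative to DMSO.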

[10] = target: Hepatocyte nuclear factor 4-alpha (Homo sapiens) (UniProt P41235); assay: ATG_HNF4a_TRANS: Attagene TRANS-FACTORIAL HepG2 Assay for human Hepatocyte Nuclear Factor 4 alpha (HNF4a) (AID 2282982); details: HepG2 HNF4a transactivation reporter, mRNA readout
Method in brief: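 HepG2 cells transiently transfected with HNF4a-Gal4 chimera and GAL4-UAS reporter units, dosed for 24 h. Reporter mRNA measured by RT-PCR, fluorescent primer extension and capillary electrophoresis; gain-of-signal fitted relative to DMSO.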

[11] = ATG_M_32_TRANS: Attagene TRANS-FACTORIAL HepG2 Assay for M32 Transcription Factor (Internal Marker) (AID 2282984); details: HepG2 Attagene TRANS M32 internal marker reporter
Method in brief: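 HepG2 cells transiently transfected with GAL4-UAS reporter units, dosed for 24 hours. Reporter mRNA quantified by RT-PCR, 6-FAM labelling, HpaI digestion and capillary electrophoresis; internal-marker signal fitted upward relative to DMSO.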

[12] = target: Nuclear receptor subfamily 4 group A member 2 (Homo sapiens) (UniProt P43354); assay: ATG_NURR1_TRANS: Attagene TRANS-FACTORIAL HepG2 Assay for human Nuclear Receptor Related Protein 1 (NURR1) (AID 2282985); details: HepG2 Attagene TRANS reporter, mRNA readout
Method in brief: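 HepG2 cells transiently transfected with NURR1-Gal4 chimera and GAL4-UAS reporter units; after 24 hr compound exposure, reporter mRNA quantified by RT-PCR and capillary electrophoresis; gain of signal fitted against DMSO.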

[13] = target: Transcriptional activator Myb (Homo sapiens) (UniProt P10242); assay: ATG_Myb_CIS: Attagene CIS-FACTORIAL HepG2 Assay for human Myeloblastosis (Myb) Proto-Oncogene Transcription Factor (AID 2282986; active means hit-call score of the fitted dose curve at least 0.9, where 1 is the maximum; inactive means score below 0.9); details: HepG2 Attagene CIS-FACTORIAL Myb reporter transcription; actives raise or lower the signal
Method in brief: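 Reporter transcript levels, quantified by fluorescent RT-PCR and capillary electrophoresis, serve as the read-out. Transfected HepG2 cells carrying cis-promoter reporter units are dosed for 24 hours, and curves are fitted bidirectionally against DMSO controls.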

[14] = target: Nuclear respiratory factor 1 (Homo sapiens) (UniProt Q16656); assay: ATG_NRF1_CIS: Attagene CIS-FACTORIAL HepG2 Assay for human Nuclear Respiratory Factor 1 (NRF1) Orphan Gene (AID 2282987; active means hit-call score of the fitted dose curve at least 0.9, where 1 is the maximum; inactive means score below 0.9); details: HepG2 NRF1 cis-element reporter, Attagene multiplex; actives raise or lower the signal
Method in brief: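 Multiplexed cis-reporter assay, HepG2 cells, 24 h treatment. Total RNA → oligo(dT) RT → PCR with reporter-specific primers → 6-FAM primer extension → HpaI cut → CE. Bidirectional fit vs DMSO.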

[15] = ATG_VDRE_CIS: Attagene CIS-FACTORIAL HepG2 Assay for human Vitamin D Receptor Element (VDRE) (AID 2282968; active means hit-call score of the fitted dose curve at least 0.9, where 1 is the maximum; inactive means score below 0.9); details: HepG2 VDRE cis-reporter transcription, actives raise or lower the signal
Method in brief: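 Transiently transfected HepG2 cells carrying cis-regulated reporter transcription units were exposed for 24 h. Reporter mRNA was measured by RT-PCR with fluorescent labelling and capillary electrophoresis, and fitted in both directions against DMSO.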

[16] = ATG_M_06_TRANS: Attagene TRANS-FACTORIAL HepG2 Assay for M06 Transcription Factor (Internal Marker) (AID 2282983); details: HepG2 Attagene TRANS M06 internal marker reporter
Method in brief: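 After a 24 h chemical treatment of transfected HepG2, RNA underwent DNase I treatment, reverse transcription and reporter-specific PCR; labelled, HpaI-digested products were sized by capillary electrophoresis. Signal increase relative to DMSO defined activity.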

[17] = target: Glucocorticoid receptor (Homo sapiens) (UniProt P04150); assay: ATG_GR_TRANS: Attagene TRANS-FACTORIAL HepG2 Assay for human Glucocorticoid Receptor (GR) (AID 2282978); details: HepG2 Attagene TRANS GR reporter, mRNA transcription;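 further: activators score as hits since higher reporter transcript over DMSO is fitted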
Method in brief: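 Fluorescent capillary-electrophoresis quantitation of reporter mRNA is the readout, taken 24 h after dosing human HepG2 cells carrying transiently transfected GAL4-UAS reporter units activated by chimeric NR-GAL4 fusions; activity scored as induction over DMSO.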

[18] = target: Oxysterols receptor LXR-alpha (Homo sapiens) (UniProt Q13133); assay: ATG_LXRa_TRANS: Attagene TRANS-FACTORIAL HepG2 Assay for human Liver X Receptor alpha (LXRa) (AID 2282980); details: HepG2 Attagene TRANS reporter, LXRa transactivation
Method in brief: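 Read-out: reporter transcript levels by RT-PCR plus capillary electrophoresis, fluorescence intensity. Transiently transfected HepG2, exogenous NR-GAL4 chimera, GAL4-UAS reporters; 24 h compound exposure. Activity = increase over DMSO negative control.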

[19] = target: Steroid hormone receptor ERR1 (Homo sapiens) (UniProt P11474); assay: ATG_ERRa_TRANS: Attagene TRANS-FACTORIAL HepG2 Assay for human Estrogen-Related Receptor alpha (ERRa) (AID 2282971); details: HepG2 Attagene TRANS reporter, ERRa transactivation
Method in brief: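 Transfected HepG2, 24 h dosing, ERRa-Gal4 chimera driving GAL4-UAS reporter. Readout: reporter mRNA via RT-PCR plus capillary electrophoresis (fluorescence). Positive direction vs DMSO control.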

Measured: AC50

Chain of Bile acid receptor (Homo sapiens) (Q96RI1 whole entry, looked up, the tested form may be a part): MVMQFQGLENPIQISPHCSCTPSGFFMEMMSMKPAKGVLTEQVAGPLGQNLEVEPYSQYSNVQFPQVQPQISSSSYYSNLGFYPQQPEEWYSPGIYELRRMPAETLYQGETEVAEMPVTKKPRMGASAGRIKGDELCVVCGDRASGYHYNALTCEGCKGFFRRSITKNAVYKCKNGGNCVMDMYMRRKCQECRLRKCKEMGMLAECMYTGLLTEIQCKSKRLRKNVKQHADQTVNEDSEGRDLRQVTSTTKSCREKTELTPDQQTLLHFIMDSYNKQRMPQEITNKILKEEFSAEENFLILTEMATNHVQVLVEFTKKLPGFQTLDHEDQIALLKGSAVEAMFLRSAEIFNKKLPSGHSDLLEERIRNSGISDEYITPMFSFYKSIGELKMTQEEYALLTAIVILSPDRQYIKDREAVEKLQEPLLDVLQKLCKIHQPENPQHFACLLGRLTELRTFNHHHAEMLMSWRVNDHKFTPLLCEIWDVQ
Chain of Nuclear receptor subfamily 4 group A member 2 (Homo sapiens) (P43354 whole entry, looked up, the tested form may be a part): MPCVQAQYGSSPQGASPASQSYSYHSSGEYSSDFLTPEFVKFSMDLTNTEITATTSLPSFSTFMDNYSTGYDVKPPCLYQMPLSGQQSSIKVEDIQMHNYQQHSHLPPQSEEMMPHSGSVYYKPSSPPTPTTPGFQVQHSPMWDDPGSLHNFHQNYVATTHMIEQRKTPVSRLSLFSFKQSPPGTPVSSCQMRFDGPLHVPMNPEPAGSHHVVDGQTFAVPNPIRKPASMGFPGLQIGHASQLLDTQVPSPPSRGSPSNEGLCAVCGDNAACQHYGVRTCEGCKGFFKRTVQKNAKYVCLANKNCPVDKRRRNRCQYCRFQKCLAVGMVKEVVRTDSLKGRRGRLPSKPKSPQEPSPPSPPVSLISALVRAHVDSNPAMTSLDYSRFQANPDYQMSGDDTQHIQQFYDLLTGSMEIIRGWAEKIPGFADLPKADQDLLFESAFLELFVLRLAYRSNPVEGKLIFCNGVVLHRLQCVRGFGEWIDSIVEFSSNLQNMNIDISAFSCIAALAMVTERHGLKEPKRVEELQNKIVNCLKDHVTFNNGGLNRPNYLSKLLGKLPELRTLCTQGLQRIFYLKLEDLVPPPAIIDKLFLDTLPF
Chain of Nuclear respiratory factor 1 (Homo sapiens) (Q16656 whole entry, looked up): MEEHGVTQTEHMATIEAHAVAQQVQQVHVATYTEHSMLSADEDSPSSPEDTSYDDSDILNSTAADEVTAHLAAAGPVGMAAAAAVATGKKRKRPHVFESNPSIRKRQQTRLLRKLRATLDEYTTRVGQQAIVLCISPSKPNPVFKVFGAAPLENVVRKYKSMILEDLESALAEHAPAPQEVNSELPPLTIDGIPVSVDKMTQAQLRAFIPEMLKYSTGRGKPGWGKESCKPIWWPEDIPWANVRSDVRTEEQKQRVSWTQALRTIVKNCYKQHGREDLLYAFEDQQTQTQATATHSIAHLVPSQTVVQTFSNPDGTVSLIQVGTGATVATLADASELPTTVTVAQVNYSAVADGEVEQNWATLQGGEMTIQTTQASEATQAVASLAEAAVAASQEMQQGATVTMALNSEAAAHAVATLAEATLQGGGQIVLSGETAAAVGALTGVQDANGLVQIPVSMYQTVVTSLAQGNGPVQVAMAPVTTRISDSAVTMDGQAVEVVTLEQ
Chain of X-box-binding protein 1 (Homo sapiens) (P17861 whole entry, looked up): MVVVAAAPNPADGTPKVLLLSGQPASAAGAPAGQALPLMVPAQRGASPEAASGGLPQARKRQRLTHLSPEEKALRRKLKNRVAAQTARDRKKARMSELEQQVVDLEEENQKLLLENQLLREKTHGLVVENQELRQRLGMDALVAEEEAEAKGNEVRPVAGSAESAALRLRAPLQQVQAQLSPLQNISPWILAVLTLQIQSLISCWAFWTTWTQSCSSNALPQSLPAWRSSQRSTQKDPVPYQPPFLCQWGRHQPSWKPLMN
Chain of Hepatocyte nuclear factor 4-alpha (Homo sapiens) (P41235 whole entry, looked up, the tested form may be a part): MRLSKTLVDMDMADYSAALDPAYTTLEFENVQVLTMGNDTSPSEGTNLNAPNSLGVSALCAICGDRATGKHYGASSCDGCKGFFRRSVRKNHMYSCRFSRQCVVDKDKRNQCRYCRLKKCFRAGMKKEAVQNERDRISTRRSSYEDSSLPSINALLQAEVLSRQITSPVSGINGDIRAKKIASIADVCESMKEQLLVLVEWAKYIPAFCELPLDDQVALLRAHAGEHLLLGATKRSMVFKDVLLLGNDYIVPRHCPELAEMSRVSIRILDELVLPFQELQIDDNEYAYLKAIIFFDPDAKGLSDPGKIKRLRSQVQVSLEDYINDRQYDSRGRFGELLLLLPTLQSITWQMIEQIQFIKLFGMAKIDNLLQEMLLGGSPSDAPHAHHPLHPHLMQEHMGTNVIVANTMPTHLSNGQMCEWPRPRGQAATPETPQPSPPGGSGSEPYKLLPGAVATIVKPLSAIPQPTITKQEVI
Chain of Transcriptional activator Myb (Homo sapiens) (P10242 whole entry, looked up): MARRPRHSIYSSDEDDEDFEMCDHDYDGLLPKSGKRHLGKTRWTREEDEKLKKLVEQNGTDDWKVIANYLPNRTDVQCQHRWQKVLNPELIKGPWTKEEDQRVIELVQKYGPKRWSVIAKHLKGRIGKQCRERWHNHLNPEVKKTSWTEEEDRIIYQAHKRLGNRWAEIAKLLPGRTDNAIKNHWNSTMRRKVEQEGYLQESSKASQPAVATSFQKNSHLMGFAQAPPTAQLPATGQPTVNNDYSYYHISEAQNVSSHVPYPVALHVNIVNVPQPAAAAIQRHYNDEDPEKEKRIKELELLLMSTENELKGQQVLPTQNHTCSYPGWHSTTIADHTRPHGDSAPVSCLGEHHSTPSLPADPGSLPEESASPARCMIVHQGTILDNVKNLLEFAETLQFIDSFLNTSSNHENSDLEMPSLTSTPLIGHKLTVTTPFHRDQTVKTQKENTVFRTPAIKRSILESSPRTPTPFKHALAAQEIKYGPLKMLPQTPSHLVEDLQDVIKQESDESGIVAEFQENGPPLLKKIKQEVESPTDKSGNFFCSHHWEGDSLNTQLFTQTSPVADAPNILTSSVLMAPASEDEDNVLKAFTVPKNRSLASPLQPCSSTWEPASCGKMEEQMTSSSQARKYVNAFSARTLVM
Chain of Oxysterols receptor LXR-beta (Homo sapiens) (P55055 whole entry, looked up, the tested form may be a part): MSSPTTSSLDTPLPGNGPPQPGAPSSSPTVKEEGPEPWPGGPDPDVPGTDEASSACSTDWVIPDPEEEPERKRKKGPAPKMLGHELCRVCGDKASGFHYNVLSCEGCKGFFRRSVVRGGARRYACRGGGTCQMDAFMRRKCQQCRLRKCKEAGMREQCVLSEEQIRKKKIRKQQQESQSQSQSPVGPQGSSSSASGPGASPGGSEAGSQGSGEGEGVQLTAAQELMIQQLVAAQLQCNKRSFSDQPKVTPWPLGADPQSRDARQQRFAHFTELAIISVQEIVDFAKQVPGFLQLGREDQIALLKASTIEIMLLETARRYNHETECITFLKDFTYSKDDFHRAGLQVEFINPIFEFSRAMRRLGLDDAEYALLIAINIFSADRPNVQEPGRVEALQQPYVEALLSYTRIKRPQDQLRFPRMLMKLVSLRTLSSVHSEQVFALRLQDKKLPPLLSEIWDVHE
Chain of Glucocorticoid receptor (Homo sapiens) (P04150 whole entry, looked up, the tested form may be a part): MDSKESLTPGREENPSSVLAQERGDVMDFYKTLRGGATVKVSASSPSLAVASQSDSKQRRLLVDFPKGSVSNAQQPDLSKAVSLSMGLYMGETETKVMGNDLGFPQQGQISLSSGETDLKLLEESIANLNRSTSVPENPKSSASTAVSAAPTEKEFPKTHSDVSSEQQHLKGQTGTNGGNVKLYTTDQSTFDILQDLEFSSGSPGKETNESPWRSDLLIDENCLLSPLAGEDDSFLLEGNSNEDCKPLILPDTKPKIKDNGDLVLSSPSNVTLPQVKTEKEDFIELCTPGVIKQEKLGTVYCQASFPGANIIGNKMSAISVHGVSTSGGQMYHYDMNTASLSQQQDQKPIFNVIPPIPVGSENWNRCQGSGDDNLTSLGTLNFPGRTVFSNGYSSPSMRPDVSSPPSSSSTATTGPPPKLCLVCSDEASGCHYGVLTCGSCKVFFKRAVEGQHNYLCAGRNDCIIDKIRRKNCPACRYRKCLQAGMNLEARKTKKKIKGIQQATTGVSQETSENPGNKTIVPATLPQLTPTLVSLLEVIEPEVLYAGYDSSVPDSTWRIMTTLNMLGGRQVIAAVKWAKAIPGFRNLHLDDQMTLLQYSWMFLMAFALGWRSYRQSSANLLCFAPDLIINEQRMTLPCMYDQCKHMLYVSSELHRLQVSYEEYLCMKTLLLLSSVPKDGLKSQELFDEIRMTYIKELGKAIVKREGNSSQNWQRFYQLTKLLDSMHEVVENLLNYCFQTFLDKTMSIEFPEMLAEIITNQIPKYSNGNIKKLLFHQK
Chain of Estrogen-related receptor gamma (Homo sapiens) (P62508 whole entry, looked up, the tested form may be a part): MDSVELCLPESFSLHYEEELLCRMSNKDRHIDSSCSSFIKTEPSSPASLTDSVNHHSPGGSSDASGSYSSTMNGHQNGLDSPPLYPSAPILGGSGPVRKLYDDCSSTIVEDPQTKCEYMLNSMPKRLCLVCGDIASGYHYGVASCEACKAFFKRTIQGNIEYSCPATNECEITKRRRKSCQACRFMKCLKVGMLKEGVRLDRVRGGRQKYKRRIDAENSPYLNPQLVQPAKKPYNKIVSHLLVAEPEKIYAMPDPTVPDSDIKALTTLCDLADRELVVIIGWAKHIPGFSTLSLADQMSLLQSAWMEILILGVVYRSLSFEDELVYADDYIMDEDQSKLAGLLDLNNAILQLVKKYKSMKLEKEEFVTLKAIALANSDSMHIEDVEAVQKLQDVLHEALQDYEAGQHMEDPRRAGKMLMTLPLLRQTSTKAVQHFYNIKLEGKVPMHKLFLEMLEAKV

O=C1OC(=O)c2c(Cl)c(Cl)c(Cl)c(Cl)c21
not listed: [15] | [16] | [17] | [18] | [19]
inactive: all other assays above

CC(=O)Nc1ccc(C(=O)CCl)cc1
inactive: [1] | [2] | [10] | [16] | [13] | [14]
active: [15] 8.84 µM | [4] 7.85 µM

O=C1OC[C@H](Cc2cccc(O)c2)[C@H]1Cc1cccc(O)c1
active: [15] 21.8 µM
not listed: [3] | [5] | [6] | [7] | [8] | [11] | [19]
inactive: all other assays above

C=C(C)[C@H]1CC=C(C)C(=O)C1
not listed: [3] | [4] | [5] | [6] | [7] | [8] | [12] | [19]
inactive: all other assays above

C/C=C(\C)C(=O)OCCc1ccccc1
not listed: [6] | [8] | [9] | [11] | [15] | [19]
inactive: all other assays above

Cc1occc(=O)c1OC(=O)C(C)C
inactive: [1] | [2] | [15] | [5] | [18] | [10] | [11] | [12] | [13] | [14]

COC(=O)Nc1ccc(Cl)c(Cl)c1
active: [15] 43.7 µM | [4] 26.7 µM | [12] 79.9 µM
inactive: [1] | [2] | [8] | [9] | [10] | [16] | [11] | [13] | [14]

O=C(O)c1ccc(O)cc1
not listed: [6] | [9] | [12] | [15] | [17]
inactive: all other assays above

CCCCCC(=O)CC
inactive: [1] | [2] | [15] | [8] | [10] | [16] | [13] | [14]

CCc1ncc(C)[nH]1
inactive: [1] | [2] | [15] | [4] | [17] | [18] | [9] | [16] | [13] | [14]

C=C(C)C1CC=C(C)C(=O)C1 (stereo not drawn)
inactive: [1] | [2] | [15] | [9] | [10] | [16] | [13] | [14]

CN(C)C(=O)Nc1ccc(Oc2ccc(Cl)cc2)cc1
inactive: [1] | [2] | [15] | [4] | [17] | [9] | [16] | [11] | [13] | [14]

COc1cc(CCC(C)=O)ccc1O
not listed: [3] | [4] | [10] | [16] | [18] | [19]
inactive: all other assays above
